Assay outcomes deposited in PubChem by National Center for Advancing Translational Sciences (NCATS).
Sampled rows, rich in hits. Any-hit rate of the full collection: about 21%.
Pf growth 96h: inhibits malaria parasite growth, 96 h | 320,000 compounds, 6.9% hits | Potency, µM (doses to about 28.7 µM), most hits filed as inhibitors | P. falciparum luciferase reporter growth, 96 h | AID 504834
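96 h incubation, 37 C, 5% CO2, of luciferase-reporter P. falciparum-infected RBCs (2% hematocrit, 0.05% parasitemia final) with test compounds; endpoint luminescence.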
Shiga inhibitor: inhibitors of Shiga toxin in Vero cells; Vero cells, Shiga toxin protein synthesis inhibition reporter; inhibition, % at 38.7 µM; 290,000 compounds, 9.2% hits; in the data active = inhibition mostly above about 28%, no sharp cut-off; inactive = mostly below about 43%
HCMV inh: human cytomegalovirus inhibition | HFF cells, HCMV-luciferase reporter, 72 h; active compounds read low | activity change, negative = inhibition, % at 57.5 µM | 410,000 compounds, 4.5% hits | AID 1259415; in the data active = activity change below about -60%; inconclusive = no clear call, values can overlap the other calls; inactive = above about -39%
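Compounds were evaluated in HFFs infected with an HCMV luciferase reporter virus (MOI 1 PFU/cell). Luciferase in lysates collected 72 h post infection served as the replication measure.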
HCV inh: HCV inhibition; Huh7.5.1 HCVcc-Cre infection, luciferase reporter, 44 h; Potency, µM (titrated, usually from 41.8 µM), usual class: inhibitors; 340,000 compounds, 3.4% hits
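Reporter virus HCVcc-Cre (~0.5 moi) infects cells exposed to compound; seeding density 1,000 cells/well with 4 h settling beforehand. Luminescence, 15 sec read, taken 44 h post-infection following a 15 min RT substrate incubation.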
Cycloheximide cs: counter-screen hit for Shiga toxin inhibitors, cycloheximide; cell reporter, cycloheximide protein synthesis inhibition counterscreen; max response, %; 300,000 compounds, 12% hits; AID 2314; in the data active = max response mostly above about 13%, no sharp cut-off; inactive = mostly below about 14%; note: read at 38.3 µM for the half of the compounds with a filed dose
Pf growth 48h: P. falciparum growth inhibition at 48 hours (one generation) | P. falciparum luciferase growth in erythrocytes, 48 h | Potency, µM (titrated, usually from 28.7 µM), most hits filed as inhibitors | 310,000 compounds, 5.9% hits
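Here the parasites carry a stable luciferase gene and grow inside erythrocytes in Albumax-based RPMI medium with compound for one erythrocytic cycle. Activity is scored as loss of luminescent signal.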
Numbers stand for hits; 0 = inactive; ? = inconclusive; - = not tested or not shown; + = active, no number; [ ] = dose if it differs, or a comment. Unless noted, calls come from the whole dose curve; as a rule, active = well fitted inhibition curve with a large enough effect; inconclusive = small, poorly fitted or top-dose-only effect, or another doubt; inactive = no such curve, though single readings can be large or run the other way.

SMILES	Pf growth 96h	Shiga inhibitor	HCMV inh	HCV inh	Cycloheximide cs	Pf growth 48h
Cc1cc(C)cc(OCC(=O)N(Cc2ccc(N(C)C)cc2)C2CCS(=O)(=O)C2)c1 (configuration not stated)	0	0	0	0	0	0
COc1ccc(OC)c(NC(=O)CSc2nnc(C3CCCCC3)o2)c1	0	0	0	0	0	0
O=C(NCC1CCCO1)Nc1ccc(Cl)cc1 (configuration not stated)	-	73.9	0	0	43.8	0
CCOC(=O)C1CCCN(C(=O)c2cc(S(=O)(=O)N3CCCCC3)ccc2Cl)C1 (configuration not stated)	10µM	-	0	?	-	?
Cc1ccc(C)c(OCCCC(=O)O)c1	-	0	0	0	0	0
Cc1cccc(COCC(Cc2ccccc2)N2CCN(C(=O)c3ccc(C(F)(F)F)cc3)CCC2=O)c1 (configuration not stated)	?	0	-	0[8.37 µM]	0	?
CC(=O)Oc1ccc2cc(-c3nc4ccccc4n3C)c(=O)oc2c1	-	75	0	0	0	0
O=C(c1ccc(Cl)cc1)N1CCC(c2nc(-c3cccs3)no2)CC1	0	0	0	-	0	0
CSc1cccc(NC(=O)C2CCCN(c3ncnc4c3nc3n4CCCCC3)C2)c1 (configuration not stated)	0	0	?	22µM	0	0
Cc1ccccc1C(=O)N=c1c(C#N)cc2c(=O)n3cccc(C)c3nc2n1Cc1ccco1	0	0	-	-	0	-
CCOC(=O)c1ccc(N2C(=O)CC(N(Cc3ccc4c(c3)OCO4)C(=O)Nc3ccccc3)C2=O)cc1 (configuration not stated)	9.28µM	0	0	0	0	-
Cc1cc(C(=O)Nc2cccc(C)c2C)n(-c2ccccc2)n1	0	51	-88	0	24	0
O=C(N/N=C/C(Br)=C\c1ccccc1)c1ccco1	4.1µM	47	0	0	46	2.6µM
COCCNC(=O)CCc1nnc2ccc(N3CCC(C)CC3)nn12	0	0	0	0	0	0
COc1ccc2[nH]c(=O)c(CN(C3CCCCC3)C(c3nnnn3Cc3ccco3)C(C)C)cc2c1 (configuration not stated)	0	0	-	?	0	13µM
O=C(COc1ccccc1Br)NC1CCCC1	0	77.6	0	?	31.9	0
CCOC(=O)c1c(S(=O)(=O)N2CCCC(C(=O)Nc3ncccc3C)C2)c(C)n(C)c1C (configuration not stated)	12µM	0	0	0	0	0
O=C(CSc1nc2ccc(Cl)cc2[nH]1)N1CCN(C(=O)c2ccco2)CC1	?	0	-65	0	0	0
COc1ccc(C)cc1NC(=O)N1CCN(S(=O)(=O)c2ccc3c(ccn3C)c2)CC1	-	-	0	-	-	-
CC(C)N1C(=O)CCN(C=O)c2ccccc21	0	0	0	0	0	0
Cc1ccc2c(c1)N(S(=O)(=O)c1ccc(CN3C(=O)c4cccnc4C3=O)s1)CCO2	4.15µM	0	0	0	0	0
Cn1c(COc2ccc(F)cc2)nc2ccccc21	?	68	0	0	43	0
Cc1ccc2cc(C(c3nnnn3C3CCCC3)N(Cc3cccnc3)Cc3ccco3)c(=O)[nH]c2c1 (configuration not stated)	0	0	0	0	0	13µM
Clc1ccc(-c2nn3c(C4COc5ccccc5O4)nnc3s2)cc1 (configuration not stated)	?	0	-98.9	0	20.0	0
Cc1nn(C)c(C)c1CCC(=O)N1CCCC(Nc2ccc(C(C)C)cc2)C1 (configuration not stated)	0	0	?	0	0	0
SMILES	Pf growth 96h	Shiga inhibitor	HCMV inh	HCV inh	Cycloheximide cs	Pf growth 48h
O=C(CSCc1c(F)cccc1Cl)NCCc1ccccc1	0	46	0	0	21	0
COCC(C)NC(=S)NC(=O)c1cc(S(=O)(=O)N2CCOCC2)ccc1C (configuration not stated)	0	0	?	0	0	0
Cc1c(/C(O)=C2/C(=O)C(=O)N(CCN3CCOCC3)C2c2cccs2)cnn1-c1ccccc1 (configuration not stated)	0	85.9	?	0	39.9	0
COc1ccccc1-n1c(SCC(=O)O)nc2c(sc(=S)n2-c2ccccc2C)c1=O	0	0	0	0	0	0
Cc1ccc(/C=C2/C(=O)c3ccc(C(=O)O)cc3C2=O)o1	8.3µM	0	0	0	0	0
COc1ccc(Cl)cc1Nc1ncnc2c1nc1n2CCCC1	-	-	0	-	-	-
CN1CCN(C(c2ccc(Cl)cc2)c2cc(Cl)c3cccnc3c2O)CC1 (configuration not stated)	?	0	0	?	0	?
Cc1cc(C)cc(NC(=O)c2cc(C)nc3c2c(C)nn3-c2ccccc2)c1	-	-	0	-	-	-
CC(C)C(=O)Nc1ccc(NC(=O)c2ccco2)cn1	?	0	0	0	23	0
CCNC(=S)NCc1ccc(Cl)cc1	-	-	0	0	-	-
Cc1ccsc1CCNC(=O)C1CCC(=O)N(CCc2cccc(F)c2)C1 (configuration not stated)	?	119.9	0	0	45.9	0
O=C1NC2=C(C(=O)CCC2)C(c2ccc(OC(F)F)cc2)N1 (configuration not stated)	0	0	0	0	0	0
O=c1c2c(nc3cc(-c4ccccc4)[nH]n13)CCC2	?	94.8	0	0	57.5	0
COc1ccc(NC(=O)CSC2=Nc3ccccc3C3=NC(CC(=O)NCc4ccco4)C(=O)N23)cc1 (configuration not stated)	-	-	0	-	-	-
